According to PubChem BioAssay (NCI):
This is part of a sample that, as a whole, favours compounds with a hit. Of some 79,000 tested, about 15% had one in any assay. Active and inactive are the calls of the source. No stated cut-off is given here; in the data, active means growth inhibition above about 70%; inactive means the rest.

Experiments:
[1] = NCI Yeast Anticancer Drug Screen. Data for the wt1 strain (AID 149);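 further: 0% = growth of vehicle-treated wt1 cultures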; conditions: S. cerevisiae wt1 strain (SPY 50644) growth inhibition, active compounds read high
Summary of the method: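 wt1 yeast, compound-treated; % growth inhibition vs vehicle control.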

[2] = NCI Yeast Anticancer Drug Screen. Data for the rad50EPP+ strain (AID 151);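 further: 0% = growth of vehicle-treated control cultures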; conditions: S. cerevisiae rad50 mutant strain, active compounds read high
Summary of the method: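 Measured: growth inhibition of rad50EPP+ yeast. Reference: vehicle-treated controls. Screen uses strains with defined genetic alterations in DNA damage repair or cell cycle control.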

[3] = NCI Yeast Anticancer Drug Screen. Data for the rad50 strain (AID 155);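 further: 0% = growth of vehicle-only cultures of the same strain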; conditions: S. cerevisiae rad50 strain growth inhibition, active compounds read high
Summary of the method: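 Genetically altered yeast (DNA repair pathway); compound treatment; growth inhibition vs vehicle ctrl.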

[4] = NCI Yeast Anticancer Drug Screen. Data for the mec2-1 strain (AID 157); conditions: S. cerevisiae mec2-1 strain, active compounds read high
Summary of the method: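 Compounds were applied to mec2-1 yeast cells. Their growth was then compared with that of vehicle-treated cultures to give growth inhibition.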

[5] = NCI Yeast Anticancer Drug Screen. Data for the sgs1 mgt1 strain (AID 161);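 further: 0% = growth of cultures given vehicle only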; conditions: S. cerevisiae sgs1 mgt1 strain, active compounds read high
Summary of the method: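 Percent growth inhibition was derived by comparing compound-exposed mutant yeast with vehicle-exposed cultures. The strain carries alterations in DNA damage repair.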

[6] = NCI Yeast Anticancer Drug Screen. Data for the CLN2oe strain (AID 163);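 further: 0% = growth of vehicle-only control cultures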; conditions: S. cerevisiae CLN2oe strain, active compounds read high
Summary of the method: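 Cells of an engineered yeast line with disturbed cell-cycle regulation are treated with compound. Inhibition of growth is then calculated relative to the vehicle-treated reference.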

[7] = NCI Yeast Anticancer Drug Screen. Data for the cln2 rad14 strain (AID 165);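 further: 0% = growth equal to vehicle treated cultures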; conditions: S. cerevisiae cln2 rad14 strain, active compounds read high
Summary of the method: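 Strain: cln2 rad14 yeast, altered in cell cycle control and DNA damage repair. Read-out: growth inhibition vs vehicle.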

[8] = NCI Yeast Anticancer Drug Screen. Data for the bub3 strain (AID 167); conditions: S. cerevisiae bub3 mutant strain, active compounds read high
Summary of the method: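 Yeast carrying a defined mutation is treated with each compound, and growth is compared with that of vehicle-exposed cells to give inhibition.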

[9] = NCI Yeast Anticancer Drug Screen. Data for the wt2 strain (AID 169);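 further: 0% = growth of vehicle-treated yeast cultures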; conditions: S. cerevisiae wt2 strain growth inhibition, active compounds read high
Summary of the method: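 Growth of compound-treated yeast is measured and expressed as inhibition relative to vehicle-only controls.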

[10] = NCI Yeast Anticancer Drug Screen. Data for the mlh1 strain (AID 171);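 further: 0% = growth of vehicle-treated control cultures of the same strain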; conditions: S. cerevisiae mlh1 strain growth inhibition, active compounds read high
Summary of the method: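 Test agents were incubated with yeast bearing a defined DNA damage repair or cell cycle control alteration; values are growth inhibition normalised to vehicle-treated cultures.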

[11] = NCI Yeast Anticancer Drug Screen. Data for the sgs1 strain (AID 173);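 further: 0% = growth of vehicle-only control cultures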; conditions: S. cerevisiae sgs1 mutant, active compounds read high
Summary of the method: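 Strain with an altered DNA repair or cell cycle pathway exposed to compound. Growth then measured. Value = inhibition versus vehicle control.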

[12] = NCI Yeast Anticancer Drug Screen. Data for the mlh1 rad18 strain (AID 175); conditions: S. cerevisiae mlh1 rad18 strain growth inhibition, active compounds read high
Summary of the method: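 A repair-deficient yeast strain is exposed to test compound, and growth is scored relative to vehicle-treated controls.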

[13] = NCI Yeast Anticancer Drug Screen. Data for the rad18 strain (AID 177); conditions: S. cerevisiae rad18 mutant growth inhibition, active compounds read high
Summary of the method: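 DNA-repair-defective yeast; compound treatment; growth inhibition scored against vehicle.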

[14] = NCI Yeast Anticancer Drug Screen. Data for the mgt1 strain (AID 153); conditions: S. cerevisiae mgt1 mutant growth inhibition, active compounds read high
Summary of the method: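 Compounds were applied to mgt1 mutant yeast, and growth was then compared against vehicle-treated control cultures to give percent inhibition.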

[15] = at 5.0 µM (retest, dose inferred, filed as 0.5)
[16] = at 50.0 µM (retest, dose inferred, filed as 5.0)

Measured: growth inhibition

Cc1ccc(Cl)c2c(=O)c3ccccc3[nH]c12
active: [3]; [16] 71% | [3]; at 50.0 µM 84.1% | [12]; at 50.0 µM 71%
inactive: [1]; at 1.2 µM -1% | [1]; at 3.7 µM -3% | [1]; at 11.0 µM -2% | [1]; at 33.0 µM 0% | [1]; at 100.0 µM 5% | [2]; at 1.2 µM 4% | [2]; at 3.7 µM 2% | [2]; at 11.0 µM 12% | [2]; at 33.0 µM 24% | [2]; at 100.0 µM 58% | [3]; at 1.2 µM -9% | [3]; at 3.7 µM -44% | [3]; [15] 5% | [3]; at 11.0 µM 14% | [3]; at 33.0 µM 3% | [3]; at 100.0 µM 51% | [4]; at 1.2 µM -1% | [4]; at 3.7 µM -3% | [4]; [15] 4% | [4]; at 11.0 µM -2% | [4]; at 33.0 µM 1% | [4]; [16] 32% | [4]; at 50.0 µM 40% | [4]; at 100.0 µM 11% | [5]; [15] 0% | [5]; [16] 34% | [5]; at 50.0 µM 41.3% | [6]; at 1.2 µM -4% | [6]; at 3.7 µM -5% | [6]; at 11.0 µM -4% | [6]; at 33.0 µM -2% | [6]; at 100.0 µM -12% | [7]; [15] -8% | [7]; [16] 9% | [7]; at 50.0 µM 11.2% | [8]; at 1.2 µM -3% | [8]; at 3.7 µM -2% | [8]; [15] -5% | [8]; at 11.0 µM -7% | [8]; at 33.0 µM -1% | [8]; [16] 14% | [8]; at 50.0 µM 27.6% | [8]; at 100.0 µM 4% | [9]; at 1.2 µM 0% | [9]; at 3.7 µM 8% | [9]; at 11.0 µM 1% | [9]; at 33.0 µM 4% | [9]; at 100.0 µM 10% | [10]; at 1.2 µM 0% | [10]; at 3.7 µM -1% | [10]; at 11.0 µM 0% | [10]; at 33.0 µM 0% | [10]; at 100.0 µM 12% | [11]; at 1.2 µM -2% | [11]; at 3.7 µM 2% | [11]; at 11.0 µM -1% | [11]; at 33.0 µM 4% | [11]; at 100.0 µM 23% | [12]; [15] 2% | [12]; [16] 59% | [13]; at 1.2 µM 1% | [13]; at 3.7 µM 2% | [13]; at 11.0 µM 2% | [13]; at 33.0 µM 7% | [13]; at 100.0 µM 54%

CC1=NN(C(=O)CC(=O)N(C(=O)c2ccccc2)c2ccc(Cl)cc2)C(=O)C1N=Nc1ccc([N+](=O)[O-])cc1 (stereo not drawn)
active: [14]; at 100.0 µM 71% | [3]; at 33.0 µM 74% | [3]; [16] 89% | [3]; at 50.0 µM 84.5% | [3]; at 100.0 µM 74% | [4]; at 50.0 µM 83.6% | [5]; at 50.0 µM 77.7% | [6]; at 33.0 µM 75% | [6]; at 100.0 µM 77% | [8]; at 50.0 µM 85% | [8]; at 100.0 µM 71% | [9]; at 33.0 µM 87% | [9]; at 100.0 µM 82%
inactive: [1]; at 1.2 µM -43% | [1]; at 3.7 µM -1% | [1]; at 11.0 µM 10% | [1]; at 33.0 µM 26% | [1]; at 100.0 µM 37% | [2]; at 1.2 µM 6% | [2]; at 3.7 µM 26% | [2]; at 11.0 µM 39% | [2]; at 33.0 µM 41% | [2]; at 100.0 µM 32% | [14]; at 1.2 µM 0% | [14]; at 3.7 µM 7% | [14]; at 11.0 µM 35% | [14]; at 33.0 µM 62% | [3]; at 1.2 µM -3% | [3]; at 3.7 µM 8% | [3]; [15] 41% | [3]; at 11.0 µM 50% | [4]; at 1.2 µM -3% | [4]; at 3.7 µM 8% | [4]; [15] 8% | [4]; at 11.0 µM 41% | [4]; at 33.0 µM 67% | [4]; [16] 56% | [4]; at 100.0 µM 68% | [5]; [15] -1% | [5]; [16] 49% | [6]; at 1.2 µM -11% | [6]; at 3.7 µM 6% | [6]; at 11.0 µM 48% | [7]; [15] 63% | [7]; [16] 66% | [7]; at 50.0 µM 55.8% | [8]; at 1.2 µM -5% | [8]; at 3.7 µM -6% | [8]; [15] 4% | [8]; at 11.0 µM 30% | [8]; at 33.0 µM 63% | [8]; [16] 67% | [9]; at 1.2 µM -4% | [9]; at 3.7 µM 7% | [9]; at 11.0 µM 64% | [10]; at 1.2 µM 0% | [10]; at 3.7 µM 8% | [10]; at 11.0 µM 36% | [10]; at 33.0 µM 59% | [10]; at 100.0 µM 69%
